The source of these data is PubChem BioAssay (NCATS).

Results filed as inconclusive are left out. A number with no mark means an inactive call. Calls of active or inactive are those of the source. The call rests on the fitted dose curve; in most records, active means well fitted curve in the direction sought with a large enough effect; inconclusive means small, poorly fitted or top-dose-only effect, or another doubt; inactive means no such curve, though single readings can be large; an effect the other way counts as inactive or inconclusive. *1 amine or outer side, *2 acyl side, *3 side chain or, on linkers, in order; H or OH if unused. Where a SMILES comes first, the peptide text is derived from it. Bridges are numbered along the chain shown (N, C = ends). [ ]: non-standard residue; d: D form. The star is where a group is joined. pTerphenylCO(4''-OnC5H11) = CCCCCOc1ccc(-c2ccc(-c3ccc(C(=O)*)cc3)cc2)cc1; Orn(4R-OH,5R-OH) = O=C([C@H](C[C@@H](O)[C@@H](O)N[*:3])N[*:1])[*:2]; hTyr(3S-OH,4S-OH) = N[C@H](C(=O)O)[C@H](O)[C@@H](O)c1ccc(O)cc1; Pro(3S-OH,4S-Me) = C[C@H]1CN[C@H](C(=O)O)[C@H]1O; Hyp = O=C(O)[C@@H]1C[C@@H](O)CN1

For test [1], the system named is CRL-7250. Put plainly: Cytotoxic Profiling of Annotated Libraries Using Quantitative High-Throughput Screening (AID 1296008). Further: nearly all actives have a fitted effect of over 60% in size. On max response: on the % scale 0 is the no-effect control and ±100 the full control effect. To be noted: Five cell lines viability, CellTiter-Glo ATP luminescence, 48-72 h; max response: stronger effect = lower value. An outline of the steps:
(§1)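 Cells exposed to compounds for 48 or 72 hr at 37 degrees Celsius. Viability read as ATP-coupled luminescence with CellTiter-Glo after 10 min at room temperature.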
In general terms: ATP-based viability assays read luminescence as a measure of living cells.

The test system of test [2] is HaCat. The test is described as above. Conditions: Five cell lines viability, CellTiter-Glo ATP luminescence, 48-72 h; max response: stronger effect = lower value. Summed up:
as §1

Test [3] relates to KB-3-1. The description is as above. To be noted: Five cell lines viability, CellTiter-Glo ATP luminescence, 48-72 h; max response: stronger effect = lower value. An outline of the steps: as §1
Test [4] has as its system NIH3T3. The description is as above. To be noted: Five cell lines viability, CellTiter-Glo ATP luminescence, 48-72 h; max response: stronger effect = lower value. An outline of the steps:
as §1

Test [5] concerns NIH3T3. The test can be described thus: qHTS assay to identify novel small-molecules to repurpose for Merkel cell carcinoma treatment (AID 1296009). Further: nearly all actives have a fitted effect of over 60% in size. To be noted: MCC and control cell lines, CellTiter-Glo viability, 72 h; series mostly up to 44.8 µM. Summed up: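 Cells were treated for 72 hr at 37 degree celsius with compounds in 8- or 11-point dose response. Viability was read by CellTiter-Glo luminescence, normalized to no-cell (cytotoxicity) and DMSO controls.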

The test system of test [6] is C33A. Put plainly: Primary qHTS to identify gynecologic anti-cancer compounds using libraries of approved drugs and bioactive compounds (AID 1345084). Further: nearly all actives have a fitted effect of over 55% in size. Further: potency means the concentration at half of the fitted maximal effect. To be noted: Gynecologic cancer cell panel viability, ATPlite luminescence, 48 h; series mostly up to 57.5 µM. An outline of the steps: (§2)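 In this quantitative HTS, cell killing is estimated from loss of ATP-dependent luciferase light. Cells see five compound concentrations over a 48 h exposure.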

Test [7] has as its system CAOV3. The description is as above. To be noted: Gynecologic cancer cell panel viability, ATPlite luminescence, 48 h; series mostly up to 57.5 µM. Summed up: as §2
Test [8] has as its system CASKI. The test is described as above. Conditions: Gynecologic cancer cell panel viability, ATPlite luminescence, 48 h; series mostly up to 57.5 µM. Summed up:
as §2

In test [9] the test system is Es-2. The description is as above. To be noted: Gynecologic cancer cell panel viability, ATPlite luminescence, 48 h; series mostly up to 57.5 µM. An outline of the steps:
as §2

In test [10] the test system is HeLa. The description is as above. Conditions: Gynecologic cancer cell panel viability, ATPlite luminescence, 48 h; series mostly up to 57.5 µM. An outline of the steps:
as §2

Test [11] deals with Hek293T. Described as above. To be noted: Gynecologic cancer cell panel viability, ATPlite luminescence, 48 h, control line for the selectivity index; series mostly up to 57.5 µM. Summed up:
as §2

Test [12] has as its system JEG-3. The test is described as above. To be noted: Gynecologic cancer cell panel viability, ATPlite luminescence, 48 h; series mostly up to 57.5 µM. An outline of the steps: as §2
In test [13] the test system is OV90. Described as above. To be noted: Gynecologic cancer cell panel viability, ATPlite luminescence, 48 h; series mostly up to 57.5 µM. An outline of the steps:
as §2

The test system of test [14] is PA-1. Described as above. Conditions: Gynecologic cancer cell panel viability, ATPlite luminescence, 48 h; series mostly up to 57.5 µM. An outline of the steps:
as §2

Take `Cc1cc(OCCCS(C)(=O)=O)cc(C)c1-c1cccc(COc2ccc3c(c2)OCC3CC(=O)O)c1` (configuration not stated): the max response in [1] was -4.99%; in [2] it was 0.974%; in [3], -3.22%. Further, in [4], the compound was classed as inactive. Besides, the Potency entry in [5], in [6], in test [7], in test [8], in test [9] and in test [10] was “inactive” in each case. For the same compound, the Potency entry in test [11], in test [12] and in [13] was “inactive” throughout.
Turning to `CCc1c(Cl)c(O)c(Cl)c(O)c1C(=O)O[C@H]1[C@H](O)[C@H](OC)[C@H](OC/C2=C\C=C\C[C@H](O)/C(C)=C\[C@H](CC)[C@@H](O[C@@H]3OC(C)(C)[C@@H](OC(=O)C(C)C)[C@H](O)[C@@H]3O)/C(C)=C/C(C)=C/C[C@@H]([C@@H](C)O)OC2=O)O[C@@H]1C`, the outcome in [1] and in [4] was inactive. In addition, the results for the max response in test [2] and in [3] were -22.3% and -8.77%, respectively. The Potency result in test [5], in test [6], in test [7], in test [8], in [9] and in [10] was “inactive” in each case. For the same compound, the Potency entry in [11], in test [12], in test [13] and in test [14] was “inactive” each time.
With `CCC(C)C(=O)O[C@H]1[C@@H](OC(=O)c2ccoc2)C[C@](C)(O)[C@]23OC(C)(C)[C@H](C[C@H](OC(=O)c4ccoc4)[C@]12COC(C)=O)[C@H]3OC(C)=O` (some centres not stated), the values for the max response in [1], in test [2] and in test [3] were -11%, -1.74% and 3.34%, respectively. For the same compound, the result in test [4] was inactive. The Potency result in test [5], in test [6], in [7], in test [8], in [9] and in test [10] was “inactive” throughout. Further, the Potency result in [11], in [12], in test [13] and in test [14] was “inactive” throughout.
`CCC(C)C(=O)OC12C(OC(C)=O)C(C)C3(O)C(C=C(CO)CC4(O)C(=O)C(C)=CC43)C1C2(C)C` (configuration not stated): the results for the max response in [1] and in [2] were -7.79% and -11.4%, respectively. The result in test [3] and in [4] was inactive. Besides, the Potency result in [5], in test [7], in test [8], in test [10], in test [11] and in [12] was “inactive” each time. Besides, the Potency in [9] is 316 nM (active).
Turning to `CC(=O)OC1C(OC(=O)c2ccccc2)C2C(C)(C)CCC(OC(C)=O)C2(C)C23CCC(C)(C2)C(=O)CC13` (configuration not stated), the call in test [1] and in [4] was inactive. For the same compound, the results for the max response in [2] and in test [3] were -16.6% and 6.15%, respectively. Also, the Potency entry in test [5], in [6], in test [7], in [8], in test [9] and in [10] was “inactive” in each case. Besides, the Potency result in [11], in [12], in test [13] and in [14] was “inactive” in each case.
As to `CC(=O)[C@H]1CC[C@H]2[C@@H]3CC=C4C[C@@H](OS(=O)(=O)O)CC[C@]4(C)[C@H]3CC[C@]12C`, the call in [1] was inactive. Moreover, the max response in test [2] is 1.57%; in [3], 2.57%; in test [4] it was -4.15%. For the same compound, the Potency entry in test [6], in [7], in test [8], in [9], in test [10] and in [11] was “inactive” throughout. Moreover, the Potency result in test [12], in [13] and in test [14] was “inactive” throughout.
As to `CCCCCOc1ccc(-c2ccc(-c3ccc(C(=O)N[C@H]4C[C@@H](O)[C@@H](O)NC(=O)[C@@H]5[C@@H](O)[C@@H](C)CN5C(=O)[C@H]([C@@H](C)O)NC(=O)[C@H]([C@H](O)[C@@H](O)c5ccc(O)cc5)NC(=O)[C@@H]5C[C@@H](O)CN5C(=O)[C@H]([C@@H](C)O)NC4=O)cc3)cc2)cc1` ({pTerphenylCO(4''-OnC5H11)}-[Orn(4R-OH,5R-OH)]T[Hyp][hTyr(3S-OH,4S-OH)]T[Pro(3S-OH,4S-Me)]; lactam 1-C), the max response is 4.73% in test [1], 3.64% in test [2] and -1.62% in [4]. In addition, the compound was called inactive in test [3]. In addition, the Potency result in [6], in test [7], in test [8], in test [9], in [10] and in test [11] was “inactive” throughout. In addition, the Potency entry in [12], in [13] and in [14] was “inactive” throughout.
